# Screening data: PubChem BioAssay, The Scripps Research Institute Molecular Screening Center
# Most compounds without a hit are left out; they make up all but 1.1% or so of the library.
# HTR5A ag = HTR5A agonists in luminescence cell assay, primary screen, counter-screen for OPRM1-OPRD1 heterodimer agonist project, full-deck HTS | AID 504692, 2011 | 5-hydroxytryptamine receptor 5A (Homo sapiens), P47898 | activation, % at 9.3 µM | cell-based | 340,000 tested, 0.61% active; in the data active = activation mostly above about 9.5%, no sharp cut-off; inactive = mostly below about 7.6%;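 also: 0% = cells with vehicle only and 100% = reference agonist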
# Target sequence (P47898 whole entry, looked up): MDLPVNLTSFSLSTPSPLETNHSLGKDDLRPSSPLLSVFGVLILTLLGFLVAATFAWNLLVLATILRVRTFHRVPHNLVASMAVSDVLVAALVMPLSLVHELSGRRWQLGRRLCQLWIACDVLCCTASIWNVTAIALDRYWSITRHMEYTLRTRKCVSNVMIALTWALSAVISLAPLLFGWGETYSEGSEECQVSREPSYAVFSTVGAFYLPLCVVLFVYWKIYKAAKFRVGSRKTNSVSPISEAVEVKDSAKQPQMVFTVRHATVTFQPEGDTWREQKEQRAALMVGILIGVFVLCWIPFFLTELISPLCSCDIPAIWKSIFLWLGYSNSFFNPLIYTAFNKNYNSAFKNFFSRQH
# MOR-DOR ag = agonists of OPRM1-OPRD1 heterodimerization, primary screen, cell-based, luminescence | cells | 340,000 tested, 0.3% active | Mu-type opioid receptor (Homo sapiens) + Delta-type opioid receptor (Homo sapiens), … | activation, % at 9.3 µM | AID 504326, 2011;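 also: 0% = vehicle-treated cells and 100% = reference agonist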
# MOR-DOR inv ag = inverse agonists of MOR-DOR heterodimerization, primary screen, cell-based, luminescence. 340,000 tested, 0.21% active. inhibition, % at 9.3 µM. cell-based MOR-DOR heterodimer luminescence, inverse agonism; in the data active = inhibition above about 22%, passing the limit was not always enough;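 also: 0% = cells with DMSO and 100% = wells without cells with DMSO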
# HTR5A inv ag = HTR5A inverse agonists in luminescence cell assay, primary screen, counter-screen for OPRM1-OPRD1 heterodimer inverse agonist project, full-deck HTS. 5-hydroxytryptamine receptor 5A (Homo sapiens), P47898. HTR5A cell line, inverse agonism. inhibition, % at 9.3 µM. 340,000 tested, 0.083% active. AID 504634, 2011; in the data active = inhibition mostly above about 23%, no sharp cut-off; inactive = mostly below about 18%;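 also: 0% = cells with DMSO and 100% = no-cell wells with DMSO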
# OPRM1-D1 ag cf = agonists of MOR-DOR heterodimerization, confirmation, cell-based, luminescence | shares compounds with MOR-DOR ag | cells, luminescence complementation | activation, % at 9.3 µM | 830 tested, 45% active;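 also: 0% = vehicle-treated cells and 100% = reference agonist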
# HTR5A ag ctr2 = HTR5A agonists in cells, counter-screen for OPRM1-OPRD1 heterodimer agonist project, cell-based, luminescence. shares compounds with MOR-DOR ag. HTR5A agonist counterscreen. activation, % at 9.3 µM. 830 tested, 8% active. AID 504905, 2011; in the data active = activation above about 17%;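 also: 0% = vehicle-treated cells and 100% = reference agonist response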
# The depositor's hits bear a star; i = inactive; . = no result shown. Rule as the data show it, unless noted: active = activation above about 18%; inactive = the rest.
SMILES,HTR5A ag,MOR-DOR ag,MOR-DOR inv ag,HTR5A inv ag,OPRM1-D1 ag cf,HTR5A ag ctr2
Cc1cc(C)n(C(=O)/C(C#N)=N\Nc2ccccc2[N+](=O)[O-])n1,7.7,1.0,-5.5,-1.1,.,.
Cc1ccc(Nc2nc(N/N=C/c3c[nH]c4ccccc34)nc(N3CCOCC3)n2)cc1,1.5,18.8*,-113.2,-4.0,15.7,2.4
Cc1cccc(OCCC(=O)NCC(c2ccccc2)N(C)C)c1 (stereo not given),3.3,28.4*,-143.6,17.1,49.3*,1.9
COC(=O)c1cc(C(=O)OCC(=O)c2ccc[nH]2)cc([N+](=O)[O-])c1,-2.3,2.4,-8.9,-13.6,.,.
COc1cc(CNc2ccc(O)cc2)cc(Br)c1OCc1ccccc1F,2.2,27.5*,-144.7,-7.7,1.0,-0.2
N#Cc1c(NC(=O)C2CC(c3c(F)cccc3Cl)=NO2)sc2c1CCC2 (stereo not given),4.6,0.1,-0.8,-12.3,.,.
CCOC(=O)C1(CCOc2ccccc2)CCN(Cc2ccc(OC)c(O)c2)CC1,-0.7,77.2*,-367.9,2.5,75.0*,2.6
C(=N\Nc1nc(Nc2ccccc2)nc(Nc2ccccc2)n1)/c1ccncc1,-1.4,19.8*,-113.4,3.9,-2.5,-2.0
CCn1c(=O)cc(OCC(=O)Nc2cc(C)ccn2)c2ccccc21,1.2,-0.3,1.5,-5.8,.,.
CCCN1CCC(=O)N([C@H](COc2ccccc2)Cc2ccccc2)CC1,3.2,-0.5,2.6,-1.3,.,.
Cn1c(-c2c(N)n(CCc3ccccc3)c3nc4ccccc4nc23)nc2ccccc21,4.4,250.3*,i,-14.3,235.0*,6.0
CC[C@]1(C(=O)OC)[C@H]2C(=O)N(C)C(=O)[C@H]2[C@H]2CN=C(SC)N21,0.9,-4.1,19.0,-3.2,.,.
OC(CNC1CCCc2ccccc21)COc1c(Cl)cccc1Cl (stereo not given),-0.2,19.7*,-142.2,0.7,4.3,15.6
COc1cc(/C=N/NC(=O)c2ccc(COc3cc(C)ccc3C(C)C)cc2)cc(OC)c1O,-0.2,4.6,-23.8,6.3,.,.
Cc1sc(NC(=O)CSc2nnc3scc(-c4ccccc4)n23)c(C#N)c1C,2.7,19.5*,-105.4,-26.9,0.3,2.8
CCCn1c(=O)c(C#N)cn(C2CC2)c1=O,2.6,-3.6,18.2,-35.8,.,.
C=CCn1c(O)c(C2=c3ccccc3=NC2=O)sc1=Nc1ccc(O)cc1,-7.7,37.8*,-194.9,21.5,15.4,3.1
CCC(CC)C(=O)c1c[nH]c(C(=O)NCc2cccs2)c1,3.0,-3.2,16.1,4.4,.,.
Cc1cc2[nH]c3c4ccccc4nc(C)c3c2cc1C,6.0,34.7*,-171.6,-22.5,68.0*,13.6
O=C(Nc1ccccc1C(F)(F)F)NC1CCCCCCC1,5.0,1.8,-9.8,-4.0,.,.
COc1cc(C2C(C#N)=C(N)N(c3sc4c(c3C#N)CCCC4)C3=C2C(=O)CC(C)(C)C3)cc(OC)c1OC (stereo not given),-0.4,57.6*,-360.3,-2.5,45.1*,4.3
CCn1c(-c2ccccc2)c(C(=O)CCl)c2ccccc21,14.3,66.5*,-331.1,33.0,-1.7,5.7
FC(F)(F)c1ccc(C2[C@H]3CN(Cc4cccnc4)[C@H](c4ccccc4)C34CC2(c2cccnc2)C4)cc1 (stereo not given in full),-1.3,48.6*,-273.5,-5.4,68.1*,-4.4
CN(C)C(CNC(=O)CCOc1ccccc1)c1ccco1 (stereo not given),5.8,26.3*,-141.3,4.2,23.8*,3.2
O=C(COC(=O)C1CC1)NCCc1ccc(Cl)cc1,1.2,-0.4,2.8,5.8,.,.
SMILES,HTR5A ag,MOR-DOR ag,MOR-DOR inv ag,HTR5A inv ag,OPRM1-D1 ag cf,HTR5A ag ctr2
COc1cc(/C=C2/SC(=NCc3ccccc3)N(Cc3ccccc3)C2=O)ccc1O,-9.1,-0.8,4.2,23.0,.,.
COc1ccccc1CC(=O)Nc1cc(OC)c(NC(=O)c2ccccc2)cc1OC,-3.1,1.3,-5.8,11.6,.,.
O=C(CN1C(=O)/C(=C/c2ccc(Cl)cc2)SC1=S)NC1C=CS(=O)(=O)C1 (stereo not given),-4.4,-2.1,10.6,-11.7,.,.
CN(C)C(CNC(=S)Nc1ccc(F)cc1)c1cccnc1 (stereo not given),1.8,111.8*,i,9.2,-2.5,-3.3
CC(=O)c1ccc(NC(=S)N2CCN(S(=O)(=O)c3ccc(F)cc3)CC2)cc1,1.0,-4.2,13.9,15.3,.,.
N#Cc1nc(NCC(F)F)nc(Nc2cc(F)cc(F)c2)n1,12.3,20.9*,-119.0,-37.0,7.3,0.2
COc1ccc(C(CNC(=O)CCOc2ccccc2)N(C)C)cc1 (stereo not given),-4.5,31.7*,-159.8,6.8,360.9*,3.1
CCN(CC)CCCCNc1ncc2cc(-c3cc(OC)cc(OC)c3)c(NC(=O)NC(C)(C)C)nc2n1,7.5,-1.9,10.5,-26.8,.,.
CSc1ncccc1C(=O)OCC(=O)c1ccc[nH]1,6.6,-1.8,7.4,-18.3,.,.
COc1ccc(N(C(=O)c2ccc(S(=O)(=O)N3CCCC3)cc2)C2C=CS(=O)(=O)C2)cc1 (stereo not given),6.8,-2.5,13.0,-1.0,.,.
CCN1Cc2c(/C=C/c3ccccc3)nc3ccc(OC)cc3c2N(c2cccc(Cl)c2)C1,3.5,1.7,-9.8,-13.7,.,.
COc1cc2cc3c(N)c(C(=O)Nc4sc(C)c(C)c4C#N)sc3nc2cc1OC,7.3,117.3*,i,-10.0,22.5*,-0.4
CCOc1cc(/C=N/NC(=O)c2ccncc2)ccc1OC(=O)c1ccc([N+](=O)[O-])cc1,9.4,44.8*,-252.2,-23.9,13.5,4.3
Cc1cccc(NC(=S)NC(=O)CCc2ccccc2)c1,0.1,18.1*,-98.0,-0.4,351.9*,-0.8
Cc1ccc(NC(=S)N(CCN2CCCCC2)Cc2ccco2)cc1Cl,3.9,1.5,-7.2,-9.9,.,.
CCOc1cc(/C=N/NC(=O)c2ccncc2)ccc1OC(=O)c1ccccc1,1.5,-2.2,11.9,7.9,.,.
O=C(NCCC1CCCCN1S(=O)(=O)c1ccc(F)cc1)C(=O)NCc1cccnc1 (stereo not given),-2.3,-1.3,7.1,5.7,.,.
COC(=O)/C(N=Nc1cccc(C(F)(F)F)c1)=C(\C)O,0.2,1.8,-9.9,-19.9,.,.
O=C(CCl)N(CCCNC(=O)C(F)(F)F)c1ccc([N+](=O)[O-])cc1,-0.8,18.4*,-94.0,-8.5,27.5*,29.0*
CCOC(=O)C1(CC2CC2)CCN(Cc2cnc(-c3ccccc3C)nc2)CC1,-4.0,79.0*,-395.9,24.2,71.8*,2.8
O=C(CCc1nc2ccccc2s1)NCc1ccccc1F,2.7,-0.2,1.1,20.7,.,.
